The full ranking holds about 9,900 sequences; the median of “r (bound/input frequency ratio)” is about 0.7, and the highest 2% start at about 6.5. Many of the other results were omitted from the sample, so the highest values are more common in it than they were.

B1: ENSMUSG00000038916.65|Soga3 (ssRNA)
RNA: GGGAGUUCUACAGUCCGACGAUCGCUUCGAUAUCCGCAUGCUAACCUUUCUUUGUUUUGCACUCUUGAGUCAUAGUUGACUGGCUGACUGUGAAAAAUGGACAAAGUCUCAUAAUUAUUCUGUAGGAAUUGAGUAUUAUUUUACACCUGGAAAAUUUCAGCUGGUUGCAUUUUCAAAUUCAUGUAGAGGCAUUAAUUAUAAGUCAAUGUAGAUGAUUUAUAAAUUAUCUCUGUUAUAAAUUAUGUAGAUUUGUAAGCAUGCUGUUACUCAUGUUAGACAAAAAGGAAAACAUCAAUGUCUAAUCUCUUGCGGUCGCACUAGUGUGGAAUUCUCGGGUGUCAAGG
B2: ENSMUSG00000061578.1302|Ksr2 (ssRNA)
RNA: GGGAGUUCUACAGUCCGACGAUCGCUUCGAUAUCCGCAUGCUAGGGAUUGGCUGUAGUUAAUUAAAAGCACCUGUCUCUGUCAUCUCUGCACCCAACUGAAUCUCCCACCCUCAAGUGUACCUCUCAGGAUAUCCCCAGGCACACGAAGAUGGAAUGGAAAGCCAGUGGGUAUCUCCCACCCACUUAGAUGCUGAUGGCCUGGGACUAUAAACAGGGACAGUUGGGUCUCCUAAGGAAUAGCUUCCAGGUCCAGGAUGCUGGCAUCUCCCAGAGAGAACUCCAUCCCCUGACCACCAAGGCCUCUCUUGCGGUCGCACUAGUGUGGAAUUCUCGGGUGUCAAGG
B3: ENSMUSG00000061578.924|Ksr2 (ssRNA)
RNA: GGGAGUUCUACAGUCCGACGAUCGCUUCGAUAUCCGCAUGCUACAUGAGCCCAGAUAGUCAAAGACUUCAGCACAAGGGUGUUUAGAGUAGGCAGUGUGGAAGUAUCAAUAAGGUUAUUGAGAUGAGGAUUUAGAAAGAUCCAUGUAUAAAAGGUCUAGAAGGAUGAAGAUCUAAAACAAGAAGACUGCAUGUUAACGCUCCUGCCACUGUUGCCCCUUCCUUUACCCUUGGCAGACAUUGCUAAUCAAUCUCAGCACAGUUUCCAACCACAGUCAUAGAACAUUUGCCACAAAGGCCCUGGACUCUUGCGGUCGCACUAGUGUGGAAUUCUCGGGUGUCAAGG
B4: ENSMUSG00000058297.291|Spock2|95:100 (ssRNA)
RNA: GGGAGUUCUACAGUCCGACGAUCGCUUCGAUAUCCGCAUGCUAAGAGAGAGAGAGAAAGAGAGAGAGAAUGAGAGAGAAUGAGAGAGAGAAUACCCGAGGGCCACCCUGAUGCCCAGGAAGAGUGAGGGCAGCCCCCACACACGUGGAAGAGGCUGGGCAGCUAGCUACUGGGGACCUUGUGCUGAGGCUUCCAGGACAAAGCCCCAGUCUGGCUCUCCCCCAGCCUCUCAGGGGCACUGGCUGGUCACAUCCACUGAGUAUUGAUCGGUUGGACUUUAGGGAAGAGCCUCCUCCUUCCCAUUCUCUUGCGGUCGCACUAGUGUGGAAUUCUCGGGUGUCAAGG
B5: ENSMUSG00000058297.292|Spock2|89:94 (ssRNA)
RNA: GGGAGUUCUACAGUCCGACGAUCGCUUCGAUAUCCGCAUGCUAAGAGAGAAAGAGAGAGAGAAUGAGAGAGAAUGAGAGAGAGAAUACCCGAGGGCCACCCUGAUGCCCAGGAAGAGUGAGGGCAGCCCCCACACACGUGGAAGAGGCUGGGCAGCUAGCUACUGGGGACCUUGUGCUGAGGCUUCCAGGACAAAGCCCCAGUCUGGCUCUCCCCCAGCCUCUCAGGGGCACUGGCUGGUCACAUCCACUGAGUAUUGAUCGGUUGGACUUUAGGGAAGAGCCUCCUCCUUCCCAUUCCUUUCCUCUUGCGGUCGCACUAGUGUGGAAUUCUCGGGUGUCAAGG
B6: ENSMUSG00000058297.294|Spock2|77:82 (ssRNA)
RNA: GGGAGUUCUACAGUCCGACGAUCGCUUCGAUAUCCGCAUGCUAAGAGAGAAUGAGAGAGAAUGAGAGAGAGAAUACCCGAGGGCCACCCUGAUGCCCAGGAAGAGUGAGGGCAGCCCCCACACACGUGGAAGAGGCUGGGCAGCUAGCUACUGGGGACCUUGUGCUGAGGCUUCCAGGACAAAGCCCCAGUCUGGCUCUCCCCCAGCCUCUCAGGGGCACUGGCUGGUCACAUCCACUGAGUAUUGAUCGGUUGGACUUUAGGGAAGAGCCUCCUCCUUCCCAUUCCUUUCUGCCACCCUGGACUCUUGCGGUCGCACUAGUGUGGAAUUCUCGGGUGUCAAGG
B7: ENSMUSG00000061578.830|Ksr2|59:63;101:105;176:180 (ssRNA)
RNA: GGGAGUUCUACAGUCCGACGAUCGCUUCGAUAUCCGCAUGCUAAUAGAAACAGCAUUCUGGCUCACAGUUUCAAAGGGCUCAGUCCAUAGCUGCCUGACUCACACAUUCUAGGCCUUUCUUGAGGCAAGUGUUCAUCAUGAUACACACAGGGUGAGGAGGAGUUUCUUCAUGGCAAACAGGAAGCAAAGAGCAAUACAGGAAAAGGUCAGGGGUGAGAACACACAUUGCCACUUCCUCCAGCUAGGACCUUUGAGCAUCACAUUGUGAAGCCAUCCAGGGACUUGGGGGUUAGGUCAGAGGUACUCUUGCGGUCGCACUAGUGUGGAAUUCUCGGGUGUCAAGG
B8: ENSMUSG00000032194.214|Kank2 (ssRNA)
RNA: GGGAGUUCUACAGUCCGACGAUCGCUUCGAUAUCCGCAUGCUAUUGUUGUUGUUUCUUUGUUUCUUUUCUUCAUAAAGAAGAAAAAGGAAACAACUUCUAGAUGUGCCUUGCGAUAGGGAGGACUUUGUCCUCUCAAGUCUCCCUGUCGUAUCCAGAUCACAGCUGAACCCACUGGGCCUUGGCGCCAAACCUCAGCAGGGCAGCAUUGAGACUCAUGGACUAAAGGAAAGUGUUCACUCUUCUAGACAAGUGGGUCUCUUGGUUUGAUGGAGUCUUACUCCGCUUGAGUUUUGUAGAAGGGGCUCUUGCGGUCGCACUAGUGUGGAAUUCUCGGGUGUCAAGG
B9: ENSMUSG00000029636.67|Wasf3|73:79;237:241 (ssRNA)
RNA: GGGAGUUCUACAGUCCGACGAUCGCUUCGAUAUCCGCAUGCUACCAUCCUGAUUUGGUGGGCUUGCCACGUAUCUGCGCAGCUGCCCCACGUCAGCUCUCUGCAAGAUCACUGGCACACACACUCAGUGAUGUCUUCCAACCAGUGGGUGAUACGUUUUCCUGUUUCUUCCCUUUGCAAAUUGAAUUCCAGGUAGAUAUGGUUGUAGAGGGGAAAGUUUAACAAAUCAGAAUGAAAUGUUUGUCUGUUUGCACACUGGGCCUGGUGGCCUCCAAGGAAAACACAACGAUCGUUUGCUUUCUCUCUCUUGCGGUCGCACUAGUGUGGAAUUCUCGGGUGUCAAGG

Chain of TDP-43 (Q13148 whole entry): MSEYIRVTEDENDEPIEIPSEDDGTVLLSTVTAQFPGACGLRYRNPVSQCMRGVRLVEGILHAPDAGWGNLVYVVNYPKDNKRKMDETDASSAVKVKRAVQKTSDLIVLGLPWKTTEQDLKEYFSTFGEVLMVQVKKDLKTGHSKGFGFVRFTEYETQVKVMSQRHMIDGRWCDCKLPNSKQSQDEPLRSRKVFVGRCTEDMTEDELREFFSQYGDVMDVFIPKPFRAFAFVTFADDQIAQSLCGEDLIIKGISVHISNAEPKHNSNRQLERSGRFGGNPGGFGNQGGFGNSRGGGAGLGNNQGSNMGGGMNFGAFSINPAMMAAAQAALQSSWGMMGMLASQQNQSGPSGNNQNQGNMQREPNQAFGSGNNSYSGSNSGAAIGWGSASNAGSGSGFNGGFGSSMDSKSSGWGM

The experiment concerns the target TDP-43 (Homo sapiens, UniProt Q13148 1-414). Put plainly: RNA Bind-n-Seq with designed 260-mer pool; 25 mM Tris-HCl, 150 mM KCl, 3 mM MgCl2, BSA (printed 500 mg/mL), 20 units/mL SUPERase IN; pH not stated; 500 nM RNA pool, 1 h, 4 C; TDP-43 5, 50, 500 nM; high values mean tight binding. To be noted: protein: recombinant; tags: SBP (GST cleaved off with PreScission; pGEX-GST-SBP). A digest of the protocol:
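Recombinant SBP-tagged TDP-43 at 5, 50 or 500 nM was captured on streptavidin beads, then incubated 1 h at 4 °C with 500 nM of an in vitro-transcribed 260-nt 3′ UTR oligo pool in 25 mM Tris-HCl, 150 mM KCl, 3 mM MgCl2, BSA and SUPERase IN. Bound RNA was washed, eluted with biotin, reverse transcribed, PCR-amplified and sequenced. Binding is R, each oligo's mapped-read-normalized abundance in the bound sample divided by its abundance in input. Duplicates used two independent protein batches.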
For B1, the binding signal was 0.077 R (bound/input frequency ratio). Then B2, with 0.444 R (bound/input frequency ratio); and B3, with 1.12 R (bound/input frequency ratio); and B4, with 8.71 R (bound/input frequency ratio). As for B5, the figure is 5.57 R (bound/input frequency ratio); as for B6, 2.62 R (bound/input frequency ratio); as for B7, 0.325 R (bound/input frequency ratio). Then B8, with 0.273 R (bound/input frequency ratio). B9: the binding signal is 1.65 R (bound/input frequency ratio).

The values are drawn from article PMC12864922, “TDP-43 directly inhibits mRNA accumulation in neurites through modulation of mRNA stability”.
